Assay outcomes: PubChem, National Center for Advancing Translational Sciences (NCATS)
Hits are enriched below; roughly 19% of the tested compounds scored in any of these assays.
IL1B secr inh – blocks inflammasome-driven IL-1 beta release; THP-1 LPS/ATP IL-1B secretion, AlphaLISA, 16 h; hits give low values; activity change, % at 57.5 µM; 360,000 tested, 4.7% active; in the data active means activity change below about -50%; inconclusive means mostly about -30% to -49%
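Secreted IL-1B measured by AlphaLISA bead assay after 16 h compound exposure of THP-1 cells; compounds (final up to 57.5 uM) added 1 h before LPS (250 ng/mL) and ATP (1.25 mM) stimulation; lower signal means less secretion.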
TDP1 cell CPT – growth inhibition of DT40 Tdp1-/-;hTDP1 cells with camptothecin (screen for TDP1 inhibitors) | Potency, µM (titrated, usually from 46.2 µM), actives largely listed as inhibitors | AID 686979 | chicken DT40 Tdp1-/-;hTDP1 cells + 20 nM CPT, ATP luminescence, 48 h | 420,000 tested, 12% active; further: nearly all actives have a fitted effect of over 55% in size
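Chicken DT40 Tdp1-/- cells complemented with human TDP1, 400 cells/well, exposed to compounds plus 20 nM camptothecin for at least 48 h at 37 C; viability read as ATP content by CellTiter-Glo luminescence.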
SW480 rereplic – inducers of DNA re-replication in SW480 colon cancer cells | Potency, µM (highest dose often 46.1 µM), hits mostly activators | 340,000 tested, 1.8% active | AID 624297 | SW480 DNA re-replication, Hoechst DNA content imaging, 48 h; further: nearly all actives have a fitted effect of over 55% in size
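SW480 cells exposed to compounds for 48 hr at 37 C, 5% CO2, then Hoechst-stained 40 min. Nuclear DNA content imaged by fluorescence scanning (405 nm excitation, 500-530 nm emission); re-replication scored as increased high-intensity nuclei.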
MCF10A rereplic – induces DNA re-replication in MCF 10a normal breast cells. Potency, µM (top dose mostly 46.1 µM), most hits filed as activators. 350,000 tested, 2.9% active. MCF 10A DNA re-replication, Hoechst nuclear intensity, 48 h; further: nearly all actives have a fitted effect of over 50% in size
DT40 TDP1 no CPT – qHTS for Inhibitors of human tyrosyl-DNA phosphodiesterase 1 (TDP1): qHTS in cells in absence of CPT; Potency, µM (series often up to 46.2 µM), actives largely listed as inhibitors; DT40 Tdp1-/- hTDP1 cells, no CPT, ATP luminescence, 48 h; 420,000 tested, 15% active; AID 686978, 2013; further: nearly all actives have a fitted effect of over 55% in size
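Seeded 400 DT40-hTDP1 cells/well (vehicle DMSO, no 20 nM CPT); pinned compounds; ≥48 hr at 37 °C; CellTiter-Glo luminescence as viability measure.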
BCR signal inh – blocks chronic active B-cell receptor signaling; ABC-DLBCL IkBa-CBG/CBR reporter, luminescence ratio, 4 h; Potency, µM (titrated, usually from 46.1 µM), hits mostly inhibitors; 340,000 tested, 0.05% active; AID 493014; active means well fitted inhibition curve with a large enough effect in the signal ratio, with a control signal flat, not every such curve was filed as active; inconclusive means small, poorly fitted or top-dose-only effect, or effect the other way, or a change in a side signal; the % refers to the signal ratio
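Doxycycline induced both beetle luciferases in TMD8 lymphoma cells; IKK-driven degradation limits the IkappaBalpha-fused green signal, while red luminescence normalises for cell number and nonspecific effects. Compounds tested up to 46 uM, 4 hrs.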
A number is an active result; - = inactive; ? = inconclusive; . = no result given; [ ] = dose if it differs, or a comment. Unless noted, the call rests on the fitted dose curve; in most records, active means well fitted curve in the direction sought with a large enough effect; inconclusive means small, poorly fitted or top-dose-only effect, or another doubt; inactive means no such curve, though single readings can be large; an effect the other way counts as inactive or inconclusive.

SMILES	IL1B secr inh	TDP1 cell CPT	SW480 rereplic	MCF10A rereplic	DT40 TDP1 no CPT	BCR signal inh
O=C(Cn1cccc1C(=O)c1ccccc1)NCCCN1CCOCC1	-	-	-	-	-	-
CNC(=O)COC(=O)/C=C/c1cn(-c2ccccc2)nc1-c1ccc2c(c1)OCCO2	-	-	-	-	-	-
CC1Cc2ccccc2N1C(=O)CSC1=NCCS1 (stereo not drawn)	-	10.3µM	-	-	?	?
Cc1cc(-c2ccccc2)nc2oc(C(=O)NN)c(N)c12	-	?	?	?	?	?
CC(C)OCCCNC(=O)c1cccc2c1C(=O)c1ccc(Cl)cc1S2(=O)=O	-77	-	-	-	-	-
O=C(N=Nc1c(O)n(Cc2ccccc2)c2ccccc12)c1ccc(O)cc1	?	?	-	-	23µM	?
COCCCNc1ncnc2c1[nH]c1ccccc12	.	.	.	.	.	-
Cc1cccc(C(=O)NNC2=C(C(=O)C(F)(F)F)CCC2)c1O	-	6.5µM	?	?	13µM	-
CCOc1cc(/C=N/NC(=O)c2cccnc2)ccc1OCC(=O)N1CCOCC1	-	-	-	-	-	-
CC(C)CNC(=S)N(CCO)Cc1cc2cc3c(cc2[nH]c1=O)OCO3	?	-	-	-	-	-
COc1ccccc1NC(=O)c1cc(S(=O)(=O)NCCC2=CCCCC2)ccc1F	.	23µM	.	.	?	-
CC(C)(C)S(=O)N1Cc2cc(=O)n(Cc3ccccc3)c(CCO)c2[C@H]1CCO (stereo partly drawn)	?	?	-	?	?	.
COc1ccccc1N=c1scc(-c2ccc3c(c2)NC(=O)CO3)n1CC1CCCO1 (stereo not drawn)	-	-	-	?	18.4µM	?
COc1ccc(C(NC(C)=O)c2nccc3cc(OC)c(OC)cc23)cc1OC (stereo not drawn)	-	-	?	-	-	-
COc1cc(NC(=O)CSc2ccc3c(c2)OCCO3)cc(OC)c1OC	-	21µM	-	-	21µM	-
COc1cccc(CNS(=O)(=O)c2ccc3c(c2)CC(C)N3C(=O)C2CC2)c1 (stereo not drawn)	-	21µM	?	-	10µM	?
C=CCOc1c(CNn2nnnc2N)cccc1OC	-	-	-	-	-	-
COc1ccc(S(=O)(=O)N2CCCOC2CNC(=O)C(=O)NCc2ccccc2F)cc1C (stereo not drawn)	-	-	-	-	?	-
OCC1OC2C(NC(=S)N2c2ccccc2)C(O)C1O (stereo not drawn)	-	-	-	-	-	.
O=C1/C(=C/c2cccc([N+](=O)[O-])c2)CCc2ccccc21	-121.3	?	?	?	14.6µM	-
Cc1ccc2c(C)nc(Nc3nc(CSc4nnnn4-c4ccccc4)cc(=O)[nH]3)nc2c1	-	5.8µM	?	?	6.5µM	-
CCn1c(=O)c2sccc2n(CC(=O)NCCC2=CCCCC2)c1=O	-	-	-	?	-	-
CCn1c(NCc2cc(Br)ccc2NS(=O)(=O)c2ccc(C)cc2)nc2ccccc21	-	?	-	-	?	?
CC(C)(C)CC(C)(C)c1ccc(OCCO)cc1	.	8.4µM	-	-	11µM	.
Cn1c(=O)c2[nH]c(N3CCCCC3)nc2n(C)c1=O	-	21µM	-	-	-	-
COc1ccccc1-c1sc2ccccc2c1-c1ccc(O)cc1	-	?	16µM	?	?	-
Cc1ccc(NC(=O)CCc2ccc(C)o2)c(C)c1	-	?	-	-	-	-
N#Cc1ccc(C(=O)N2CCCCC2c2cc(C(=O)Nc3ccccc3Cl)no2)cc1 (stereo not drawn)	-	-	.	.	?	.
O=C(O)c1ccc(-n2ncc(Cl)c(Cl)c2=O)cc1	-102	6.5µM	.	.	5.8µM	.
